Results from PubChem BioAssay (EPA / NIEHS).
Records with an inconclusive call do not appear. Calls of active or inactive are those of the source. How the source made its calls, unless noted: active means hit-call score of the fitted dose curve at least 0.9, where 1 is the maximum; inconclusive means response in the unintended direction; inactive means score below 0.9.

Columns and labels:
[1] = target: Cellular tumor antigen p53 (Homo sapiens) (UniProt P04637); assay: TOX21_p53_BLA_p2_ratio: Tox21 HCT-116 p53 Agonism Beta-lactamase Assay, Ratio, Phase 2 (AID 2283592)
Cellular tumor antigen p53 (Homo sapiens), sequence (P04637 whole entry, looked up): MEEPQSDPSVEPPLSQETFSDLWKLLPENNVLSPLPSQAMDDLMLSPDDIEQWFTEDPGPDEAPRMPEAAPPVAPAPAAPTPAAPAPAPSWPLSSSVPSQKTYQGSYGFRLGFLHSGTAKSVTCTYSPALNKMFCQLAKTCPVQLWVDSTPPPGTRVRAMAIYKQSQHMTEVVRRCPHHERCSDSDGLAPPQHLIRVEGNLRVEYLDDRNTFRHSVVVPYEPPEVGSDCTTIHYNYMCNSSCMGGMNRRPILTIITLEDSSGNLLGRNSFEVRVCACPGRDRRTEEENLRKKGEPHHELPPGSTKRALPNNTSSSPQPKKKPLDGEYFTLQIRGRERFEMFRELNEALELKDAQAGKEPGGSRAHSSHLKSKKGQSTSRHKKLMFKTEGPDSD
Procedure, shortened: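 An inducible beta-lactamase reporter in HCT116 cells signals p53 pathway activation. After 16 h chemical exposure at 37C, cells load CCF4-AM substrate for 2 h at room temperature; activity is the cleaved/uncleaved emission ratio relative to DMSO.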

[2] = TOX21_p53_BLA_p3_viability: Viability Assessment in the Tox21 HCT-116 p53 Agonism Beta-lactamase Assay, Phase 3 (AID 2283593);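 further: cells exposed to compound for 16 h before reading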
Procedure, shortened: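 Cellular ATP was quantified by CellTiter-Glo luminescence, read after 30 min at room temperature. Beforehand, HCT116 cells (4000/well) received compound 5 h post-seeding, 217-fold diluted from DMSO, then incubated 16 h at 37C.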

[3] = target: Cellular tumor antigen p53 (Homo sapiens) (UniProt P04637); assay: TOX21_p53_BLA_p3_ratio: Tox21 HCT-116 p53 Agonism Beta-lactamase Assay, Ratio, Phase 3 (AID 2283596)
Procedure, shortened: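 HCT116 p53-bla cells (4000/well) given compound in DMSO (217-fold dilution) after 5 h, incubated 16 h at 37C. CCF4-AM substrate 2 h at room temperature; 460/530 nm emission ratio, gain fitted against DMSO.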

[4] = target: Cellular tumor antigen p53 (Homo sapiens) (UniProt P04637); assay: TOX21_p53_BLA_p5_ratio: Tox21 HCT-116 p53 Agonism Beta-lactamase Assay, Ratio, Phase 5 (AID 2283599)
Procedure, shortened: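 Beta-lactamase reporter ratio (blue 460 nm over green 530 nm, 405 nm excitation) after 2 h CCF4-AM loading, in HCT-116 cells exposed 16 h at 37 C to compounds pinned at 217-fold dilution. Increases relative to DMSO baseline scored.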

[5] = target: Cellular tumor antigen p53 (Homo sapiens) (UniProt P04637); assay: TOX21_p53_BLA_p4_ratio: Tox21 HCT-116 p53 Agonism Beta-lactamase Assay, Ratio, Phase 4 (AID 2283601)
Procedure, shortened: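 Signal is the blue/green (460nm/530nm) ratio of cleaved versus uncleaved CCF4-AM substrate, read after 2 h substrate loading. Cells were HCT116 carrying the p53-responsive beta-lactamase reporter, dosed 16 h at 37C, 5% CO2; CellTiter-Glo measured in parallel.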

[6] = TOX21_p53_BLA_p4_viability: Viability Assessment in the Tox21 HCT-116 p53 Agonism Beta-lactamase Assay, Phase 4 (AID 2283597);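 further: hits lower the luminescence signal meaning cytotoxicity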
Procedure, shortened: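 Compound exposure of HCT116 cells lasts 16 h at 37C, 5% CO2, with DMSO stocks diluted 217-fold. Cellular ATP is then quantified by CellTiter-Glo luminescence after 30 min at room temperature.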

[7] = TOX21_p53_BLA_p5_viability: Viability Assessment in the Tox21 HCT-116 p53 Agonism Beta-lactamase Assay, Phase 5 (AID 2283600)
Procedure, shortened: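 Counter-readout for cytotoxicity: ATP-dependent luminescence from CellTiter-Glo, read in the beta-lactamase wells after 30 min at RT, following a 16 h compound exposure at 37C.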

[8] = UKN5_HCS_SBAD2_cell_viability: Viability Assessment in the University of Konstanz (UKN) Leist Lab Neurite Outgrowth Assay in human iPSC-derived immature Dorsal Root Ganglia Neurons (UKN5) (AID 2284056; active means hit-call score of the fitted dose curve at least 0.9, where 1 is the maximum; inactive means score below 0.9)
Procedure, shortened: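 iPSC-derived immature peripheral neurons (SBAD2) seeded on Matrigel with CHIR99021, SU5402 and DAPT, dosed 1 h later for 24 h. Viability from Hoechst H-33342 and calcein-AM live staining, high-content imaging; bidirectional fit versus DMSO.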

[9] = UKN5_HCS_SBAD2_neurite_outgrowth: University of Konstanz (UKN) Leist Lab Neurite Outgrowth Assay in human iPSC-derived immature Dorsal Root Ganglia Neurons (UKN5) (AID 2284070; active means hit-call score of the fitted dose curve at least 0.9, where 1 is the maximum; inactive means score below 0.9); settings: actives raise or lower the signal
Procedure, shortened: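 SBAD2 iPSC-derived immature peripheral neurons on Matrigel, 100.000 cells/cm2, medium with CHIR99021 (1.5 uM), SU5402 (5 uM), DAPT (5 uM); compound added 1 h post-seeding for 24 h. Calcein-AM neurite area by high-content imaging; Hoechst H-33342 viability; bidirectional fit vs DMSO.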

[10] = UKN2_HCS_IMR90_neural_migration: University of Konstanz (UKN) Leist Lab Neural Crest Cell Migration Assay in human induced IMR90 Pluripotent Stem Cells (UKN2) (AID 2284204; active means hit-call score of the fitted dose curve at least 0.9, where 1 is the maximum; inactive means score below 0.9); settings: actives raise or lower the signal
Procedure, shortened: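 Migration of human IMR90-derived neural crest cells into a stopper-defined gap is imaged after 24 h chemical treatment. Activity is fitted bidirectionally relative to DMSO.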

[11] = UKN4_HCS_LUHMES_neurite_outgrowth: University of Konstanz (UKN) Leist Lab Neurite Outgrowth Assay in human LUHMES cells (UKN4) (AID 2284206; active means hit-call score of the fitted dose curve at least 0.9, where 1 is the maximum; inactive means score below 0.9); settings: actives raise or lower the signal
Procedure, shortened: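 Human LUHMES neuronal precursors, differentiated 2 days then replated without cAMP and GDNF, exposed to compounds for 24 h. Neurite area imaged by high-content microscopy after calcein-AM live staining; Hoechst H-33342 for viability; bidirectional fit versus DMSO.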

[12] = UKN4_HCS_LUHMES_cell_viability: Viability Assessment in the University of Konstanz (UKN) Leist Lab Neurite Outgrowth Assay in human LUHMES cells (UKN4) (AID 2284232; active means hit-call score of the fitted dose curve at least 0.9, where 1 is the maximum; inactive means score below 0.9)
Procedure, shortened: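 LUHMES precursors differentiated 2 days, replated at 30000 cells/well without cAMP/GDNF, then compound-treated 24 h. Viability from Hoechst H-33342 and calcein-AM live staining (30 min) by high-content fluorescence imaging; bidirectional fit versus DMSO.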

[13] = UKN2_HCS_IMR90_cell_viability: Viability Assessment in the University of Konstanz (UKN) Leist Lab Neural Crest Cell Migration Assay in human induced IMR90 Pluripotent Stem Cells (UKN2) (AID 2284233; active means hit-call score of the fitted dose curve at least 0.9, where 1 is the maximum; inactive means score below 0.9;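 further: viability of neural crest cells differentiated from IMR90 iPSC measured by calcein-AM fluorescence imaging; cells exposed to compound for 24 h after a 24 h migration phase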)
Procedure, shortened: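 Human IMR90-derived neural crest cells were allowed to migrate for 24 h into a cell-free zone, then exposed to test chemicals for 24 h. Calcein-AM and Hoechst staining with high-content imaging gave viability, analysed against DMSO baseline.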

Measured: outcome

Clc1ccc2ccccc2c1
inactive: [1] | [2] | [3] | [4] | [5]

CC(=O)Oc1ccc2c3c1O[C@H]1[C@@H](OC(C)=O)C=C[C@H]4[C@@H](C2)N(C)CC[C@@]341
inactive: [1] | [3] | [6] | [4] | [7] | [5] | [8] | [9] | [10] | [11] | [12] | [13]

O=C(O)C(Cl)(Cl)Br
inactive: [1] | [2] | [4] | [5]

CCCN(CCCl)c1c([N+](=O)[O-])cc(C(F)(F)F)cc1[N+](=O)[O-]
inactive: [1] | [2] | [7]

Oc1cccc(Cl)c1Cl
inactive: [1] | [3] | [6] | [4] | [7] | [5]

CN1CCCC(=C(c2cccs2)c2cccs2)C1
inactive: [1] | [3]
